From PubChem BioAssay
A selection: hits, their analogues and other compounds. The true share with any hit is near 27%.
sEH inhibitor: soluble epoxide hydrolase inhibitors, primary screen, biochemical, human sEH. recombinant human sEH enzymatic activity assay. inhibition, % at 2 µM. actives 0.34% (n = 91,000); in the data active means inhibition above about 80%
sEH activator: soluble epoxide hydrolase activators, primary screen, biochemical, human sEH. purified human sEH enzymatic activity, activator screen. activation, % at 2 µM. actives 0.04% (n = 91,000); in the data active means activation above about 37%
CYP2C19 activ: human CYP2C19 activators, primary screen, biochemical, luminescence; Cytochrome P450 2C19 (Homo sapiens), P33261; recombinant CYP2C19, luciferin-H EGE luminescence; active compounds read high; 0 = fully inhibited enzyme, 1 = untreated enzyme; activation factor at 5 µM; 96,000 tested, under 10 active; AID 1025, 2008;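 active means activation factor of at least 2 at 5 µM in the primary screen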
Target sequence (P33261 whole entry, looked up): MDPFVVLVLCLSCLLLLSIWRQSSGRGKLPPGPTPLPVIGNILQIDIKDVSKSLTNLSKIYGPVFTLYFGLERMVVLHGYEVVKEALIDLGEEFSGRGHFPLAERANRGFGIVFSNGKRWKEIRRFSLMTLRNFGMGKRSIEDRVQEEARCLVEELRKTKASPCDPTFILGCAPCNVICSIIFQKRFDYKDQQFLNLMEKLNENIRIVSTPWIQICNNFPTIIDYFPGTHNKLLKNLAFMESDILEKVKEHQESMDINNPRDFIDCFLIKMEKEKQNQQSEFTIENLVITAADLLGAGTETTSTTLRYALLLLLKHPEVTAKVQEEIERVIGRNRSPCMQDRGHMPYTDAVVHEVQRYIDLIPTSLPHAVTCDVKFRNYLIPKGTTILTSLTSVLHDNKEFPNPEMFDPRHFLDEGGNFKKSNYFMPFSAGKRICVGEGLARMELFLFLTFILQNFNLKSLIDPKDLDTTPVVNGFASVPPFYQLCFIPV
CYP2C19 inhib: blockers of cytochrome P450 2C19 activity – biochemical, luminescence, ADME assay, primary screen; inhibition, % at 5 µM; P33261; CYP2C19 Supersomes, luciferin-H EGE luminescence, 30 min; AID 778, 2007; actives 21% (n = 96,000);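 active means CYP2C19 inhibition above a set limit at 5 µM in the primary screen, cut at about 50% in these data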
CYP2C9 activ: human CYP2C9 activators, primary screen, biochemical, luminescence; AID 1024, 2008; activation factor at 5 µM; recombinant CYP2C9, luciferin-H conversion; active compounds read high; factor 1 = untreated enzyme, 0 = blocked; actives 1.4% (n = 96,000);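 active means activation factor of 2 or more for CYP2C9 at a 5 µM dose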
CYP2C9 inh: blockers of cytochrome P450 2C9 activity – biochemical, luminescence, ADME assay, primary screen; inhibition, % at 5 µM; AID 777, 2007; P11712; CYP2C9 Supersomes, luciferin-H conversion; actives 20% (n = 96,000);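 active means blocking of liver enzyme CYP2C9 beyond about 50% at 5 µM, limit read from the data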
Of the large screens only hits and unclear results are named; the others gave an inactive call.

COc1cc(CC(=O)NCCc2ccc(OCc3ccccc3)cc2)c([N+](=O)[O-])cc1OC	CYP2C19 inhib 61.0
CC(C)OCCCN1CN(S(=O)(=O)c2cccc(Cl)c2)c2nc3ccccc3nc21	CYP2C19 inhib 54.5, CYP2C9 inh 80.7
COc1ccccc1C(=O)Nc1nnc(-c2ccc3c(c2)CCCC3)o1	CYP2C19 inhib 75, CYP2C9 activ 2.1
CCCCOC(=O)NC(NCC(O)c1ccccc1)(C(F)(F)F)C(F)(F)F (centres undefined)	CYP2C19 inhib 90.8, CYP2C9 inh 78.0
COc1ccc(NC(=O)N2CCC(c3nc(-c4cccs4)no3)CC2)cc1	sEH inhibitor 89.5, CYP2C19 inhib 68.8, CYP2C9 inh 54.7
CSc1nnc2c3c4c(sc3c(=O)n(-c3ccccc3)n12)CC(C)(C)OC4	none
CCOc1cc(CN2CCN(C(=O)c3ccco3)CC2)ccc1OC	none (no result: sEH inhibitor, sEH activator)
COC1=C(OC)c2ccccc2C(C(=O)O)N/C1=C(/C)Nc1ccncc1 (centres undefined)	none (no result: sEH inhibitor, sEH activator)
CC(C)c1ccccc1N=C1SCCN1C1CCS(=O)(=O)C1 (centres undefined)	CYP2C19 inhib 58.3
Cc1ccc(C(=O)C(C)OC(=O)C2CC(=O)N(C3CCCCC3)C2)cc1 (centres undefined)	none
CCOc1ccccc1-n1c(COc2ccc(C)cc2)nnc1SCC(N)=O	none
COC(=O)c1ccc(Cn2cnc3ccccc3c2=O)cc1	CYP2C19 inhib 67 (no result: sEH inhibitor, sEH activator)
COc1ccc(CNC(=O)Nc2cccc3ccccc23)cc1	CYP2C19 inhib 89
Nc1nc(-c2ccc3ccccc3c2)c(C2(O)C(=O)Nc3c(Br)cc(F)cc32)s1 (centres undefined)	CYP2C19 inhib 92
CCOC(=O)c1c(C)[nH]c(C)c1C(=O)CSc1nnc(-c2ccncc2)n1Cc1ccccc1	CYP2C19 inhib 100, CYP2C9 inh 98
Cc1nn(Cc2cccc(C(=O)NC(C)c3ccc(C(C)(C)C)cc3)c2)c(C)c1[N+](=O)[O-] (centres undefined)	CYP2C19 inhib 78, CYP2C9 inh 87
CCN(CC)S(=O)(=O)c1ccc(OC)nc1	none
c1ccc(N2CCN(Cc3nnnn3C3CCCCC3)CC2)cc1	CYP2C19 inhib 64, CYP2C9 inh 87
CCOC(=O)CCP(=O)(O)C(C)(O)c1ccccc1 (centres undefined)	none
COCCOCC(O)CN1CCN(c2ccc(C)cc2)CC1 (centres undefined)	none
CCN(CC)C(=O)N1c2ccccc2C=Cc2ccccc21	CYP2C19 inhib 63
Cc1ccc(NC(=O)CN2C(=O)COc3ccc(C)cc32)nc1	none (no result: sEH inhibitor, sEH activator)
COc1cc(C(=O)O)ccc1OCc1c(C)noc1C	none
COc1ccc(OC)c(CC(NC(C)=O)C(=O)NC2CCN(c3nc(C)cc(C)c3C#N)CC2)c1 (centres undefined)	none (no result: sEH inhibitor, sEH activator)
COC(=O)Cc1n[nH]c(=O)c2ccccc12	none
CCNC(=O)COC(=O)/C=C/c1ccccc1[N+](=O)[O-]	none
COc1cc(C2c3c(oc4ccc(C)cc4c3=O)C(=O)N2c2cc(C)ccn2)cc(OC)c1OC (centres undefined)	CYP2C9 inh 59 (no result: sEH inhibitor, sEH activator)
c1ccc(CSc2nnc(-c3cccs3)o2)cc1	none
COc1ccc(NC(=O)N2CCC(c3ccccc3)C2)c(OC)c1 (centres undefined)	CYP2C19 inhib 85.2, CYP2C9 activ 2.1
COC(=O)c1cc(Cl)c(NS(=O)(=O)c2ccccc2)cc1OC	CYP2C19 inhib 92, CYP2C9 inh 92 (no result: sEH inhibitor, sEH activator)
CSC1=NC2C(N1)N(C)C(=O)N2C (centres undefined)	none
O=C(Nc1cccc(O)c1)c1ccccc1	none
COC(=O)c1sccc1-n1cccc1C(=O)C(=O)N1CC(C)OC(C)C1 (centres undefined)	none
O=C(c1c(F)cccc1F)N(Cc1ccccn1)C1CC1	none
CC(C)(C)C(=O)Nc1cccc(-c2nc3ccccc3[nH]2)c1	CYP2C19 inhib 53, CYP2C9 inh 85
O=C(c1cc(S(=O)(=O)N2CCCCC2)ccc1F)N1CCCCC1	none
c1ccc(-c2ccc(-c3nc(-c4ccncc4)no3)cc2)cc1	CYP2C19 inhib 80, CYP2C9 inh 72 (no result: sEH inhibitor, sEH activator)
COc1ccc(CSc2nc(C)cc(=O)[nH]2)cc1Br	CYP2C19 inhib 71.4
CC1=C(C(=O)NCc2ccccc2)C(c2cccs2)n2ncnc2N1 (centres undefined)	none (no result: sEH inhibitor, sEH activator)
O=C(CCNc1n[nH]c(=O)[nH]c1=O)N1CCOCC1	none (no result: sEH inhibitor, sEH activator)
CCOc1ccc(N(C)S(=O)(=O)c2ccc3[nH]cc(C(=O)NCC4CCCO4)c(=O)c3c2)cc1 (centres undefined)	CYP2C9 inh 73.5
O=C(Nc1nc(-c2ccccc2)ns1)c1cccs1	none (no result: sEH inhibitor, sEH activator)
CCOc1ccccc1-n1c(N)c(C(N)=O)sc1=S	none
COc1ccc(C(=O)Oc2ccc3oc(=O)sc3c2)cc1	none
Cc1cc(C)n2nc(C(=O)OCCOc3cccc(Br)c3)nc2n1	none (no result: sEH inhibitor, sEH activator)
CC(c1cccs1)N(C(=O)Nc1ccccc1)C1CCCCC1 (centres undefined)	none
Cn1c(=O)c(=O)n(C)c2cc(S(=O)(=O)N3CCN(Cc4ccccc4)CC3)ccc21	CYP2C9 inh 51 (no result: sEH inhibitor, sEH activator)
COC(=O)c1ccc(CSc2nnc3c(Cl)cc(Cl)cn23)o1	CYP2C19 inhib 82
Nc1ccc(C(=O)Nc2ccc3nc(-c4cccnc4)[nH]c3c2)cc1	none
O=C(NCCCN1CCOCC1)c1csc2c1CCCC2	none
O=C(CSCSCC(=O)Nc1ccc2c(c1)OCO2)Nc1ccc2c(c1)OCO2	CYP2C9 inh 79.7
CSCc1cc(N2CCOCC2)nc(SCc2ccc(Cl)c(Cl)c2)n1	CYP2C19 inhib 52.6
Cc1nc2ncnn2c(N2CCCC(C(=O)Nc3ccc4c(c3)CCC4)C2)c1C (centres undefined)	CYP2C9 inh 65.5 (no result: sEH inhibitor, sEH activator)
O=C(CN1C(=O)C2CC=CCC2C1=O)Nc1nc2ccccc2[nH]1 (centres undefined)	none
CCC(C)NS(=O)(=O)c1ccc(NC(=O)c2c(-c3ccccc3)noc2C)cc1 (centres undefined)	CYP2C19 inhib 86.1, CYP2C9 inh 61.6
CCc1nc2ccccc2n1CCC(=O)O	none (no result: CYP2C19 activ, CYP2C19 inhib, CYP2C9 activ, CYP2C9 inh)
CCn1nnnc1SCC(=O)c1cc(OC)ccc1OC	CYP2C19 inhib 93.1 (no result: sEH inhibitor, sEH activator)
CC1=NN(C(=O)c2cccc(Cn3nc(C)c([N+](=O)[O-])c3C)c2)C(O)(C(F)(F)F)C1 (centres undefined)	CYP2C9 inh 70
CC/C(=N\OC(=O)c1ccc(OC(C)C)cc1)c1ccc(C)cc1	CYP2C19 inhib 73, CYP2C9 inh 62
COc1cccc(NC(=O)COc2ccccc2C(N)=O)c1	none
Cc1ccc(C(C)n2cc(C(=O)NCc3ccncc3)nn2)cc1 (centres undefined)	CYP2C9 inh 88.7
